Assay [1] concerns the target Protein kinase C gamma type (Homo sapiens) (UniProt P05129). The conditions noted are these: at 1 µM.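 Also: each value is an averaged percent inhibition of the enzyme.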
Assay [2] deals with T1, Protein kinase C iota type (Homo sapiens) (UniProt P41743).
T1 sequence (whole entry): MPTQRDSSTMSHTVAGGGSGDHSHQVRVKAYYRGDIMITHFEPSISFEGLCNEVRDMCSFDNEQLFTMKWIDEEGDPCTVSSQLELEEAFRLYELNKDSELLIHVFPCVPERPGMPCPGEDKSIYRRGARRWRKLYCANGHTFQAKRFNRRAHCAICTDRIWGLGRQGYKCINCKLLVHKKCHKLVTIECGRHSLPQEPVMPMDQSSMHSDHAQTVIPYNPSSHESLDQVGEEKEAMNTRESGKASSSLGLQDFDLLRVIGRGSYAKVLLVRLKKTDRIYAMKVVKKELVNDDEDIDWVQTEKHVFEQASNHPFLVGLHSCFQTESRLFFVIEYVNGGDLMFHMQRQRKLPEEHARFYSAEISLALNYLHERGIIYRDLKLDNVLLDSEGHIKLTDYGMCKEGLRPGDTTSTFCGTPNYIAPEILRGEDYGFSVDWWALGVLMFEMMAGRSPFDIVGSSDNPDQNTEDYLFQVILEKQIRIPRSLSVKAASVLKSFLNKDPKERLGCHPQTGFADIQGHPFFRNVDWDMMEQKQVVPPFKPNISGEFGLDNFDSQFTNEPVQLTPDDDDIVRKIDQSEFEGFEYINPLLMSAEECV
The conditions noted are these: at 0.1 µM.

In assay [3] the target is T1, Protein kinase C iota type (Homo sapiens). The following applies: at 1 µM.
The target in assay [4] is Protein kinase C theta type (Homo sapiens) (UniProt Q04759). The following applies: at 0.1 µM.
Assay [5] shares this target. The conditions noted are these: at 1 µM.
Assay [6] concerns the target Protein kinase C beta type (Homo sapiens) (UniProt P05771). The following applies: at 0.1 µM.
The target is the same in assay [7]. The following applies: at 1 µM.
Assay [8] concerns the target T2, Serine/threonine-protein kinase D1 (Homo sapiens) (UniProt Q15139).
T2 sequence (whole entry): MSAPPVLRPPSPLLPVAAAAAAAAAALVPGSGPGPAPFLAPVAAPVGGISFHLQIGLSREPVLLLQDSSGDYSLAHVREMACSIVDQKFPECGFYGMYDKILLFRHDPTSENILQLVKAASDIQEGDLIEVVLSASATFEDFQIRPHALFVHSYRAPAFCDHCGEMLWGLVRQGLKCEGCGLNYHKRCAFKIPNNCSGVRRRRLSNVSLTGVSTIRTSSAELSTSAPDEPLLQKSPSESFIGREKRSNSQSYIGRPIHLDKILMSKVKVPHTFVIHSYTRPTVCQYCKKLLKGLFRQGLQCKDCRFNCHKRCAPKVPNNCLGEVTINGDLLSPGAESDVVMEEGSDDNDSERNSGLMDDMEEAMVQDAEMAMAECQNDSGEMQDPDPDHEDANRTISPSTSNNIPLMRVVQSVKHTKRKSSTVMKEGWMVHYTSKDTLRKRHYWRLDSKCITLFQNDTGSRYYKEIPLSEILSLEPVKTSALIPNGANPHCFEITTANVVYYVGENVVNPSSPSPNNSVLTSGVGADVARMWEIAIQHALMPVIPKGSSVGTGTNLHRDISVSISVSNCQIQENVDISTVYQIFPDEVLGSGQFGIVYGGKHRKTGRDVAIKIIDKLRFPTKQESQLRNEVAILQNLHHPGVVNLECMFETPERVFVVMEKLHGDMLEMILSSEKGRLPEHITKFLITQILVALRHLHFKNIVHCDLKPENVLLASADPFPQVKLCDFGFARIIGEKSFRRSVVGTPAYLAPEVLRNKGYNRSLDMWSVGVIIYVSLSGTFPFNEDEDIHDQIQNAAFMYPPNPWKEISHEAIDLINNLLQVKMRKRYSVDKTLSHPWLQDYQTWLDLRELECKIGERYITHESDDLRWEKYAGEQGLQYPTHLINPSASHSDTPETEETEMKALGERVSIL
The following applies: at 0.1 µM.

Assay [9] concerns the target T2, Serine/threonine-protein kinase D1 (Homo sapiens). The following applies: at 1 µM.
The target of assay [10] is T3, Serine/threonine-protein kinase D2 (Homo sapiens) (UniProt Q9BZL6).
T3 sequence (whole entry): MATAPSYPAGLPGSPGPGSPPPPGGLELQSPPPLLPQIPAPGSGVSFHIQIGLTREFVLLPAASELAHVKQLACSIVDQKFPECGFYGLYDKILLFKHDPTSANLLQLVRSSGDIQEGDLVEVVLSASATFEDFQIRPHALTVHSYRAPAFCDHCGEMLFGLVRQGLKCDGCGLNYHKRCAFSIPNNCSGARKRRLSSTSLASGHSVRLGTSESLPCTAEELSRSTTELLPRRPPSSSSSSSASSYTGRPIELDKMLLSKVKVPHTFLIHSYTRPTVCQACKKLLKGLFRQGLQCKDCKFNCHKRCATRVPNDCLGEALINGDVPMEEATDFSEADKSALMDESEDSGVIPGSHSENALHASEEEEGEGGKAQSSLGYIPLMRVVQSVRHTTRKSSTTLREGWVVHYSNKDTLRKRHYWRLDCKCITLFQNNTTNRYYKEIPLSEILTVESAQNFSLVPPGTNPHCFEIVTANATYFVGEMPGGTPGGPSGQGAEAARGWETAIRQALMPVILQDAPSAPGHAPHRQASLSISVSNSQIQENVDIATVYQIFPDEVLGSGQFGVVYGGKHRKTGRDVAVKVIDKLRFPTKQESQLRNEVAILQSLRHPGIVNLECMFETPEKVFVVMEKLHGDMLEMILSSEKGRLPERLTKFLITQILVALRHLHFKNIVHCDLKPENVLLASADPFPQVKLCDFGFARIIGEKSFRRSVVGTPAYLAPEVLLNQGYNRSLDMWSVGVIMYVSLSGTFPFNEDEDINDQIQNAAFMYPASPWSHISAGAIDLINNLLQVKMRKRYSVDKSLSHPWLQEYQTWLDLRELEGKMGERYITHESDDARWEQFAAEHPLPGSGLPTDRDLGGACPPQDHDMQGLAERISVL
The conditions noted are these: at 0.1 µM.

For assay [11], the target named is T3, Serine/threonine-protein kinase D2 (Homo sapiens). The conditions noted are these: at 1 µM.
Assay [12] addresses T4, Serine/threonine-protein kinase D3 (Homo sapiens) (UniProt O94806).
T4 sequence (whole entry): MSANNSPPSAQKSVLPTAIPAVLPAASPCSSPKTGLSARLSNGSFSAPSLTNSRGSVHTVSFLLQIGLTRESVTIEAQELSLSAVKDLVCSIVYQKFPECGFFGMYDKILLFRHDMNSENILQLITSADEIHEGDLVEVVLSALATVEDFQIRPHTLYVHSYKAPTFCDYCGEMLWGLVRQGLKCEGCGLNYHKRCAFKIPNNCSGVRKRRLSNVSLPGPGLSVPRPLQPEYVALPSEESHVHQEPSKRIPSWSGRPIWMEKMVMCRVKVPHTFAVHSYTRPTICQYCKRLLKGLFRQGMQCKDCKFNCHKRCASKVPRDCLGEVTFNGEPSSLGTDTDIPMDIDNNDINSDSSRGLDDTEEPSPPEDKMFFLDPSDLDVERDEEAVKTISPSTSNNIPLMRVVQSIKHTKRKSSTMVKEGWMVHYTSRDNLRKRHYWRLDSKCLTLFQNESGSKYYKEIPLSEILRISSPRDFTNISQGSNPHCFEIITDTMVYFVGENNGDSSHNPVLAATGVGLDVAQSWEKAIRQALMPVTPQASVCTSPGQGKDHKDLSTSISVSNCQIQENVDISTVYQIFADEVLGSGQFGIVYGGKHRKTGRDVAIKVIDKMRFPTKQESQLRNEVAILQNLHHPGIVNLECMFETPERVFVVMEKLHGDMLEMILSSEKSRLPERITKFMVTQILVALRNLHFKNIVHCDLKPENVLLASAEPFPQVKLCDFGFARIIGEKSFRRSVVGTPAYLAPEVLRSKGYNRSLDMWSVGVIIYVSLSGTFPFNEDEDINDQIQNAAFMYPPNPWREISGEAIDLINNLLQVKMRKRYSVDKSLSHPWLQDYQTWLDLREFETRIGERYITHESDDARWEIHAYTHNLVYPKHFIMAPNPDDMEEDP
The conditions noted are these: at 0.1 µM.

The target of assay [13] is T4, Serine/threonine-protein kinase D3 (Homo sapiens). The following applies: at 1 µM.
In assay [14] the target is T5, cGMP-dependent protein kinase 1 (Homo sapiens) (UniProt Q13976).
T5 sequence (whole entry): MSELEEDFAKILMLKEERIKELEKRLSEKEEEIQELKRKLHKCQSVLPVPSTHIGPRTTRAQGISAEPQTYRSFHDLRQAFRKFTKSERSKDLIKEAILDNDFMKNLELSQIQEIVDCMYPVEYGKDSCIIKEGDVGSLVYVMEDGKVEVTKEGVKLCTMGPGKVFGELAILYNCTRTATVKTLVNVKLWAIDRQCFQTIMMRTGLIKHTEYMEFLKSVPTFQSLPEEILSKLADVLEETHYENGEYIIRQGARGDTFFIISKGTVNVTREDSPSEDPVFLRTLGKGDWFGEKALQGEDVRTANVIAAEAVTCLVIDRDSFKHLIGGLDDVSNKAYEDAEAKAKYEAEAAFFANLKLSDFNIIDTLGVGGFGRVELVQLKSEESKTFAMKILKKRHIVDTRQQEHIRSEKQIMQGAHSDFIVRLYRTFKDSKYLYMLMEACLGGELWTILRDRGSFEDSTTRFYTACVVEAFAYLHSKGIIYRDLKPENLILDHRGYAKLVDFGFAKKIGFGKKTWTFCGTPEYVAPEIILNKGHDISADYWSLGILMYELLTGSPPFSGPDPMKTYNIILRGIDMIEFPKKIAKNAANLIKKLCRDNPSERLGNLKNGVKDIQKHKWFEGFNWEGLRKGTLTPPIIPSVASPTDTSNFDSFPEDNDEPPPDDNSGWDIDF
The following applies: at 0.1 µM.

Assay [15] addresses T5, cGMP-dependent protein kinase 1 (Homo sapiens). The following applies: at 1 µM.
The target in assay [16] is T6, cGMP-dependent protein kinase 2 (Homo sapiens) (UniProt Q13237).
T6 sequence (whole entry): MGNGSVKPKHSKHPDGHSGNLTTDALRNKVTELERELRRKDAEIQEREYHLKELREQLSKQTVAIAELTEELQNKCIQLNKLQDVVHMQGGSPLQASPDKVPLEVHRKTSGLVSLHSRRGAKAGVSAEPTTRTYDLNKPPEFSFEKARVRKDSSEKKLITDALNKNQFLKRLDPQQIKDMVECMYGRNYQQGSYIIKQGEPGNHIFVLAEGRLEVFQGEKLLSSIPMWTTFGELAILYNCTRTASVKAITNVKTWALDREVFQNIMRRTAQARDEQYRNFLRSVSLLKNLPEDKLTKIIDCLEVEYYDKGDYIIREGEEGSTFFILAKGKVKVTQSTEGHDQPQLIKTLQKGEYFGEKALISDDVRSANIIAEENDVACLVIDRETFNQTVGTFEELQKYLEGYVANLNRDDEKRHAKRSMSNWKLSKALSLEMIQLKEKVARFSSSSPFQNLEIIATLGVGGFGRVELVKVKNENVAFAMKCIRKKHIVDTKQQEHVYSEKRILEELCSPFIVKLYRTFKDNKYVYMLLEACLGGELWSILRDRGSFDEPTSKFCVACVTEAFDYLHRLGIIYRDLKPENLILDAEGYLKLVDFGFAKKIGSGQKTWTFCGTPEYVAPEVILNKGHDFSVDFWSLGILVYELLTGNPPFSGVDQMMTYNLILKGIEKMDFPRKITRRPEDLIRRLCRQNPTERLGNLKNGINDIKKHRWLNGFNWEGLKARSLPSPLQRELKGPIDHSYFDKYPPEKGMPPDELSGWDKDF
The following applies: at 0.1 µM.

Assay [17] has as its target T6, cGMP-dependent protein kinase 2 (Homo sapiens). The following applies: at 1 µM.
Assay [18] deals with T7, cAMP-dependent protein kinase catalytic subunit PRKX (Homo sapiens) (UniProt P51817).
T7 sequence (whole entry): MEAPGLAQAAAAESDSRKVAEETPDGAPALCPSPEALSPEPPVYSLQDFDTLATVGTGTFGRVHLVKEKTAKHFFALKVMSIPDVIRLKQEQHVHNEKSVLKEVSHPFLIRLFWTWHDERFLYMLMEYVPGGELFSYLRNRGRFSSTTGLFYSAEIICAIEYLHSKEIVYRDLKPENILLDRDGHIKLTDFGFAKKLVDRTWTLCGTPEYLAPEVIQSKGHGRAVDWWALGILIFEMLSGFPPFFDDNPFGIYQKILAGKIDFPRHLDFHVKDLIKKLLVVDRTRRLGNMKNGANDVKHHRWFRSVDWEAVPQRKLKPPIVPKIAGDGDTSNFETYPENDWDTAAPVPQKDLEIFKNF
The conditions noted are these: at 0.1 µM.

The target in assay [19] is T7, cAMP-dependent protein kinase catalytic subunit PRKX (Homo sapiens). The conditions noted are these: at 1 µM.
The target of assay [20] is Rho-associated protein kinase 1 (Homo sapiens) (UniProt Q13464). The following applies: at 0.1 µM.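 Also: values are mean percent inhibition of ROCK1.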

Several values for one entry are separate records, joined by “and”; a condition that tells them apart may be missing. Equal entries are not always repeated.

Chain of Protein kinase C theta type (Homo sapiens) (Q04759 whole entry, looked up): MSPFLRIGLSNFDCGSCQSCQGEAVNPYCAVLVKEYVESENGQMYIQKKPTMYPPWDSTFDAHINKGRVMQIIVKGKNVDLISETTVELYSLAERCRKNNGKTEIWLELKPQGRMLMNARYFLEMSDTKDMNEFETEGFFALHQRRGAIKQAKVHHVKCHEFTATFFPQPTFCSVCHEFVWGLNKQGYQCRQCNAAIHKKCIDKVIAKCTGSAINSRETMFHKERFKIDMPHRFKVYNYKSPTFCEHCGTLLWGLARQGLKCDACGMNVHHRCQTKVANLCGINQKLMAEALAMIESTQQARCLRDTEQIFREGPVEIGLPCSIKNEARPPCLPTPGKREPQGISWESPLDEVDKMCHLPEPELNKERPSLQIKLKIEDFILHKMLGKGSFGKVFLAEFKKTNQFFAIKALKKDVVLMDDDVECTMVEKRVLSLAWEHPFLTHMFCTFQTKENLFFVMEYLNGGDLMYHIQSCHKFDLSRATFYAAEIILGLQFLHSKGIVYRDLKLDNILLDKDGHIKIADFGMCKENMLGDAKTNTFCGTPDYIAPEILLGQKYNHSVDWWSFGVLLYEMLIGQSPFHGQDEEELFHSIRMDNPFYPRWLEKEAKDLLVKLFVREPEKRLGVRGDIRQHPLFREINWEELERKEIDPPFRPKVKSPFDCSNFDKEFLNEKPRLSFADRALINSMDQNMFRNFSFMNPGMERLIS
Chain of Protein kinase C beta type (Homo sapiens) (P05771 2-671 limits assumed): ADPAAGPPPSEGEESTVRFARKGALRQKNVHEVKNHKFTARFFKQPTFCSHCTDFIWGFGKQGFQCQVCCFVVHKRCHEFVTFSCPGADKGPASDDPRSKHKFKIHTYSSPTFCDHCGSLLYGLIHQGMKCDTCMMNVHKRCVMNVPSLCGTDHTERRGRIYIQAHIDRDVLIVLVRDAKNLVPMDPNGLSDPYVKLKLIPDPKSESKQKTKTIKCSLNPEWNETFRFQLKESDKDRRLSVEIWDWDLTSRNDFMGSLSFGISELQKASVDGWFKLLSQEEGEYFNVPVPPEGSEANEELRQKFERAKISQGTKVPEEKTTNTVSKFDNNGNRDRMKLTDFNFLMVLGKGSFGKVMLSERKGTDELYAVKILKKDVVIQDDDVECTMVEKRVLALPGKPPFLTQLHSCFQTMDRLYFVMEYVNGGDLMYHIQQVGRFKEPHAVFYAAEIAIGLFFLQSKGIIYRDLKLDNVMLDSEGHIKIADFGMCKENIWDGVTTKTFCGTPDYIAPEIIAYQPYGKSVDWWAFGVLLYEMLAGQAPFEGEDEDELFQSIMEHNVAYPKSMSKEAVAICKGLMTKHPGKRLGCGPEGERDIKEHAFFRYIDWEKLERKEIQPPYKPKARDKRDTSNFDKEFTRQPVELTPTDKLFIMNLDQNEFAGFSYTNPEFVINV
Chain of Rho-associated protein kinase 1 (Homo sapiens) (Q13464 2-1354 limits assumed): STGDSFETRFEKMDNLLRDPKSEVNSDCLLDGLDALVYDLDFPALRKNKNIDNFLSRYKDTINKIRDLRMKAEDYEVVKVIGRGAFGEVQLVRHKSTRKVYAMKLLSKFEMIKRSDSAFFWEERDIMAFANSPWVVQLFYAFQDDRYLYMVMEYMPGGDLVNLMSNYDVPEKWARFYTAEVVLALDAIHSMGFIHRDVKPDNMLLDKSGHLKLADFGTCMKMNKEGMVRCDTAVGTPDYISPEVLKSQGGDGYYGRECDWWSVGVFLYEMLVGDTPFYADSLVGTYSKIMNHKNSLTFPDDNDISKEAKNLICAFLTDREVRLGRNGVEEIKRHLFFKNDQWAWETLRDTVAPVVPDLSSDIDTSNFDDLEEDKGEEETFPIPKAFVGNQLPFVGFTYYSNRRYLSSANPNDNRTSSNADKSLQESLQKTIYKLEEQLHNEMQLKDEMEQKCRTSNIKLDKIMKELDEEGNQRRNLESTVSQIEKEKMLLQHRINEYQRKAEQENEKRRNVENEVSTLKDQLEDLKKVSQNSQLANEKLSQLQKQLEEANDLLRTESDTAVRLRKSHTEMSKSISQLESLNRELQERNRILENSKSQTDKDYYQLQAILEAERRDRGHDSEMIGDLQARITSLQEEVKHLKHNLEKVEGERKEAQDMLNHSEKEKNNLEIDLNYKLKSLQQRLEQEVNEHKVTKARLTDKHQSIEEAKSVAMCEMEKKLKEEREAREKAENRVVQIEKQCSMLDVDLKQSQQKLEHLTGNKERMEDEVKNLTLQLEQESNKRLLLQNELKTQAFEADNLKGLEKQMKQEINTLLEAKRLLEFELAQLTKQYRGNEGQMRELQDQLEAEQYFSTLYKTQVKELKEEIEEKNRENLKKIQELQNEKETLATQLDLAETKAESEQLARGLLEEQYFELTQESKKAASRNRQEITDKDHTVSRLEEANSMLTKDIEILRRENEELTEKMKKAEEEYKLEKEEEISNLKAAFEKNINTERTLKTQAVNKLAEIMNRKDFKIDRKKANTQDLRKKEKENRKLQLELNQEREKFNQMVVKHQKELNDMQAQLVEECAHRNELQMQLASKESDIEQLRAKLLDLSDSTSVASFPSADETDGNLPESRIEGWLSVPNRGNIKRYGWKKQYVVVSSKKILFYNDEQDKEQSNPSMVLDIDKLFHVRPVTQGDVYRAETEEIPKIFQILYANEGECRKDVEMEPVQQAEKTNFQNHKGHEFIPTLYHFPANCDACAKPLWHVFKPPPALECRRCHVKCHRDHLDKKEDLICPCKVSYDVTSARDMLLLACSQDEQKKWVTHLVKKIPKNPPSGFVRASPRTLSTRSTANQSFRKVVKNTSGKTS

Take `Nc1ncnc2occ(-c3ccc(NC(=O)Nc4cc(C(F)(F)F)ccc4F)cc3)c12`: the inhibition in assay [1] was 4.25% and -2.46%; in assay [2], 1.22% and 0.26%; in assay [3] it was 2.9% and 0.4%; in assay [4], 0.8% and -1.06%; in [5] it was -0.69% and -1.44%; in assay [6], 0.86% and -0.64%. In addition, the inhibition in assay [7] was 1.67% and 0.08%; in assay [8], 1.55% and -2.08%; in [9], 2.08% and -1.19%; in assay [10], 1.19% and -0.28%; in [11] it was 1.3% and 0.14%; in assay [12], 2.15% and -1.96%. For the same compound, the inhibition in assay [13] was 1.95% and -2.28%; in [14], 2.47% and 0.31%; in [15], 1.42% and 0.75%; in assay [16], 1.4% and 0.27%; in assay [17] it was 2.16% and 1.02%; in assay [18], 0.81% and 0.1%. Further, the inhibition in [19] was -1.13% and -0.05%; in assay [20], 1.07% and 0.31%.
As to `CC1=C(C(=O)Nc2ccc3[nH]ncc3c2)C(c2ccc(F)cc2)N=C(c2ccc(C(F)(F)F)nc2)N1` (stereo not given), the inhibition was 3.28% in [1]; 1% in [2]; 1.59% in assay [3]; 1.3% in assay [4]; 1.01% in assay [5]; 4.27% in assay [6]. For the same compound, the inhibition worked out at 0.68% in assay [7]; 2.04% in [8]; 3.26% in [9]; 2.6% in assay [10]; 2.33% in assay [11]; 3.1% in assay [12]. For the same compound, the inhibition worked out at 2.8% in [13]; 7.52% in assay [14]; 42.2% in assay [15]; 4.96% in assay [16]; 31.1% in assay [17]; 3.93% in assay [18]. Further, the inhibition in assay [19] worked out at 23.6%; in assay [20], 31.3%.
